# KLK7 zymogen act = activators of human kallikrein-7 zymogen; P49862; purified proKLK7, EDANS-DABCYL substrate fluorescence; 100% is mature enzyme control, 0% vehicle; activation, % at 7 µM; 370,000 tested, 0.9% active;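 active means activation above the mean of all tested compounds plus 3 SD, computed per campaign excluding outliers beyond control limits, cut at about 13% in these data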
# ADAM17 inh = inhibits human ADAM17; 370,000 tested, 0.83% active; recombinant ADAM17, EDANS/DABCYL FRET peptide cleavage; P78536; inhibition, % at 6.95 µM; AID 720648;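 active means inhibition above the mean of compounds lying between control limits plus 3 SD, set per campaign, cut at about 8.5% in these data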;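 further: 0% = DMSO-only wells as the low control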
# ADAM10 inh = ADAM10 inhibition, QFRET primary screen; O14672; recombinant ADAM10, EDANS/DABCYL FRET peptide cleavage, 3 h; inhibition, % at 7 µM; 370,000 tested, 0.62% active;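 active means inhibition above a per-campaign cutoff equal to the mean of compounds falling between control-based bounds plus 3 SD, cut at about 20% in these data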;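 further: 0% = DMSO wells while the 100% control is not disclosed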
# PLC-beta3 inh = inhibitors of human phospholipase C beta3; Purified PLC-beta3, fluorogenic substrate, fluorescence; Q01970; 370,000 tested, 0.18% active; inhibition, % at 12.2 µM; in the data active means inhibition above about 11%;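 further: 0% = median of compound wells on plate and 100% = full blocker control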
# Target sequence (Q01970 whole entry, looked up): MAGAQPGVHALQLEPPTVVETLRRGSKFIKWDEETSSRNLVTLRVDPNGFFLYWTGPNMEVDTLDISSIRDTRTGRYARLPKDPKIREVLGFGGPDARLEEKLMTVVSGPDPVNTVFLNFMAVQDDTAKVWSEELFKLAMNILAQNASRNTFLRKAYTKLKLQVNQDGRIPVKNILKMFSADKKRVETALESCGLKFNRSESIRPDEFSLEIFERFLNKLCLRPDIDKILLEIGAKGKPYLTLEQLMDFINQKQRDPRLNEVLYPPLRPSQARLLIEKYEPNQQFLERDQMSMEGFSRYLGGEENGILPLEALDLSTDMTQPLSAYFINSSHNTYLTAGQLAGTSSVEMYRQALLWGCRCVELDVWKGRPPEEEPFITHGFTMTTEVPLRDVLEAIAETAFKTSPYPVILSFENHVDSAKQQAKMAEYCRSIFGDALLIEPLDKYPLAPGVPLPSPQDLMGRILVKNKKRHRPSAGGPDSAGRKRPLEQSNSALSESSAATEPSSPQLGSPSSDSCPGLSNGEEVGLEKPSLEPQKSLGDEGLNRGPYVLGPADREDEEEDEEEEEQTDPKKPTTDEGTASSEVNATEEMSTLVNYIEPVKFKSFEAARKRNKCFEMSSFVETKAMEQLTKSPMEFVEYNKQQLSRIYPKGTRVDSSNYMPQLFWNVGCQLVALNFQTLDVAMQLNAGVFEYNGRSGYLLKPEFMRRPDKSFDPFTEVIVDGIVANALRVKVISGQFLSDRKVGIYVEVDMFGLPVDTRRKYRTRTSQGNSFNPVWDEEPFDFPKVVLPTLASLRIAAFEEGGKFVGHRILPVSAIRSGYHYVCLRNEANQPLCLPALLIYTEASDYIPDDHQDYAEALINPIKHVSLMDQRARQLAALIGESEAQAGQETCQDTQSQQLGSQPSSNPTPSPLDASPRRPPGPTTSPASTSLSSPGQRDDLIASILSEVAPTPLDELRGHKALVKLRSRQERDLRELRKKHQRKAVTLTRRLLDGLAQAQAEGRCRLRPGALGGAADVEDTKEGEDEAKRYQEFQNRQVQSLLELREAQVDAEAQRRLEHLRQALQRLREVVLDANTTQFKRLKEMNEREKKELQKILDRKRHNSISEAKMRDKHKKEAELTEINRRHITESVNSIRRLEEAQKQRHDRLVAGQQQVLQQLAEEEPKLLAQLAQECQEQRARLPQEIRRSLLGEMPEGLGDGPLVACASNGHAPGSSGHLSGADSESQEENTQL
# PLCg1 inh = PLC-gamma1 (human) inhibition, primary screen | P19174 | purified PLC-gamma1, fluorogenic substrate, fluorescence | inhibition, % at 12.2 µM | 370,000 tested, 0.84% active | AID 720700
# PLCgamma1 ctr = counter-screen for PLC-beta3 inhibitors: inhibitors of human PLC-gamma1 | inhibition, % at 12.3 µM | 3,300 tested, 3.1% active | purified PLC-gamma1, fluorogenic substrate, fluorescence | shares compounds with PLCg1 inh | AID 743258
# PLCbeta3 conf = confirmation of human PLC-beta3 inhibitors | shares compounds with PLCg1 inh | purified PLC-beta3, fluorogenic substrate fluorescence | inhibition, % at 12.3 µM | 3,300 tested, 1% active | AID 743261; in the data active means inhibition above about 11%
# Starred values were filed as active, the others as inactive; i = inactive; x = no result shown; ! = a repeat was not active. Most compounds without a hit are left out; they make up all but 2.9% or so of the library. Unless noted, no stated cut-off is given here; in the data, active means inhibition above about 9.5%; inactive means the rest.
SMILES,KLK7 zymogen act,ADAM17 inh,ADAM10 inh,PLC-beta3 inh,PLCg1 inh,PLCgamma1 ctr,PLCbeta3 conf
COc1cc2c(c(O)c1OC)C(=O)C(OC)CCC2 (stereo unspecified),-1,7,10,12*,4,-3,0
C#CCn1c(S(=O)(=O)Cc2ccccc2Cl)nc(-c2ccccc2)c1-c1ccccc1,1,-4,5,3,3,x,x
O=C(Nc1ccccc1)c1cc([N+](=O)[O-])ccc1Cl,0,-3,2,1,-1,x,x
CC(C)(C)NCc1ccccc1OCc1cccs1,0,7,7,11*,13*,-5,-3
Cc1ccc(-n2ncc3c(N4CCC(C(N)=O)CC4)ncnc32)c(C)c1,0,0,-12,1,15*,3,2
COc1cccc(NC(=O)n2ncc3c(C)cccc32)c1,0,6,3,2,10*,-8,-16
C=CCn1c(SCC(C)=O)nnc1-c1cc(-c2ccccc2)sc1N,1,1,-3,-14,-8,x,x
Cc1cc(Br)cc2c(C(=O)NCC3CCCO3)cc(-c3cccs3)nc12 (stereo unspecified),0,1,-9,2,12*,-23,-31
FC(F)(F)c1nc(Oc2ccccc2)c2ccccc2n1,1,3,8,2,10*,1,1
O=C(O)C1CC1c1ccc(Br)cc1 (stereo unspecified),1,-9,-5,-3,-3,x,x
Cn1c(=NC(=O)C2CC2)sc2cccc(F)c21,0,3,7,0,11*,-6,-5
O=[N+]([O-])c1ccc(-c2c(O)c3ccccc3c3nc4ccccc4nc23)cc1,0,2,1,11*,8,-2,-3
CCNC(=O)c1cc2c(c(-c3cccc(-c4cccc(C(=O)N(C)C)c4)c3)n1)[C@H](CCO)N(S(=O)C(C)(C)C)C2 (stereo partly specified),0,-2,-11,-51,-35,x,x
Cc1nn(CC(=O)O)c(C)c1Cl,0,4,11,4,11*,-7,-3
CN(C(=O)c1ccc(NC(=O)Cc2cccc(NC(=O)C3CCCN(C(=O)C4CCC4)C3)c2)cc1)C1CC1 (stereo unspecified),1,-1,-3,3,1,x,x
COC(=O)C(Cc1ccc(O)cc1)NC(=O)C(C)NC(=O)c1ccc(C(C)(C)C)cc1 (stereo unspecified),0,5,7,2,9.7*,6,-14
CCOC(=O)N1CCN(S(=O)(=O)c2ccc(C(=O)N(CCCN(C)C)c3nc4cc(OC)ccc4s3)cc2)CC1,-6,8,-2,2,5,x,x
O=[N+]([O-])c1ccc(Cl)c2c1C1C=CCC1C(c1ccccn1)N2 (stereo unspecified),0,2,-6,-5,-1,x,x
CCc1cccc(C)c1N(C(=O)Cn1c(COC)nc2ccccc21)C(C)COC (stereo unspecified),0,5,2,9,4,x,x
O=C(NCc1cccnc1)c1cc(C2CCCN(C(=O)c3cccs3)C2)on1 (stereo unspecified),0,8,-9,9,16*,-1,5
CCC(=O)Nc1cccc2ccccc12,0,-6,-4,-3,11*,6,3
CC(C)(C)N(Cc1ccccc1)C(=O)COC(=O)Cn1[nH]c(=O)c2ccccc2c1=O,0,-3,0,2,-2,x,x
COc1ccccc1/C=N/OCC(=O)NCc1ccc2c(c1)OCO2,0,-2,3,2,1,x,x
CNC(=S)NNC(=O)c1ccccc1Br,0,1,1,6,3,x,x
Cc1cccc(-n2nc(C)c3c(C(=O)O)cc(-c4cccs4)nc32)c1,1,-33,-72,i,i,x,x
SMILES,KLK7 zymogen act,ADAM17 inh,ADAM10 inh,PLC-beta3 inh,PLCg1 inh,PLCgamma1 ctr,PLCbeta3 conf
O=C(Nc1ccc(S(=O)(=O)Nc2ncccn2)cc1)c1ccc(Br)s1,0,-2,-2,-4,11*,-5,-1
CCC(C(=O)NCCCN1CCN(C)CC1)n1nc(C)c2sc3ccccc3c2c1=O (stereo unspecified),0,-12,-23,-13,9.6*,-3,-4
COc1cc(C(=O)NC2CCN(C)CC2)ccc1Nc1ncc2c(n1)N(CCc1ccccc1)CCC(=O)N2C,0,-1,-7,-261,-179,x,x
COc1ccc(NS(=O)(=O)c2ccc(SC)cc2)cc1,0,2,8,0,12*,8,1
CCOC(=O)c1sc(NC(=O)c2ccc(S(=O)(=O)N(C)C)cc2)cc1C,2,2,-40,-54,-45,x,x
CCCCc1ccc(N2C(=NC(=O)C3CCCO3)SC3CS(=O)(=O)CC32)cc1 (stereo unspecified),0,0,2,-4,9.6*,-4,-1
COc1ccc(NC(=O)c2cc(-c3cccs3)on2)c(OC)c1,0,2,1,-3,0,x,x
O=C(Nc1cccc(Cl)c1)Nc1cccc(Cl)c1,0,3,5,1,1,x,x
C=CCNC(=S)NNC(=O)CCC(O)CCCCC (stereo unspecified),0,1,6,12*,9,-4,-1
CCOC(=O)[C@]12CCCCC/C=C\1N(Cc1ccc(OC)cc1)C(=O)[C@H]2CC(=O)NCc1cccs1,1,7,9,4,9.5*,-4,2
Cc1nnc(NC(=O)c2c(-c3ccccc3Cl)noc2C)s1,0,2,1,0,6,x,x
CCOC(=O)N1CCN(S(=O)(=O)N2CCCC(C(=O)NCCc3ccc(OCC)c(OCC)c3)C2)CC1 (stereo unspecified),0,-1,10,2,12*,-4,-6
Cc1ccc(C(=O)Nc2cccc(C(=O)NC3CCCCC3)c2)cc1,0,-2,2,-9,2,x,x
CCOC(=O)c1c(NC(=O)CSc2nnc(C)o2)sc(C)c1C,0,5,6,-2,9.7*,-4,-1
COc1ccc(S(=O)(=O)N2CCOCC2)cc1C(=O)Nc1cccc(C(=O)NC2CC2)c1,0,-1,-11,-2,0,x,x
CSc1cccc(NC(=S)N(CCCN2CCCC2)Cc2cccs2)c1,0,2,2,2,13*,-9,-3
CCCn1c(N)c(N(CCOC)C(=O)C(C)Oc2ccc(F)cc2)c(=O)[nH]c1=O (stereo unspecified),0,-2,-6,-5,-2,x,x
CCc1nc2ccccc2c(C(=O)OCC(=O)Nc2cccc(S(=O)(=O)NC3=NCCCCC3)c2)c1C,1,6,15,-13,7,x,x
CCC(c1nnnn1Cc1ccccc1)N(Cc1ccco1)Cc1cc2cc(OC)ccc2[nH]c1=O (stereo unspecified),0,-56,-168,-109,-86,x,x
Cc1nn(C)cc1CN(C)C(=O)CCc1nnc(CCC2CCCCC2)o1,0,-2,-13,-2,11*,-5,0
